These results are taken from PubChem BioAssay AID485270 (The Scripps Research Institute Molecular Screening Center, 2010).

SMILES strings stand for the structures. About 5,800 (1.8%) of roughly 330,000 compounds were called active. Shown is part of a subset that was picked to be rich in actives. Unmarked numbers belong to inactive results. Cut-off read from the data, not from the text of the source: active = inhibition mostly above about 38% (no sharp cut-off); inactive = mostly below about 40%.

The target of the test is Orexin/Hypocretin receptor type 1 (Homo sapiens) (UniProt O43613). Kind of test: antagonists of human orexin 1 receptor (OX1R) (AID 485270).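 Note: 0% = agonist challenge alone and 100% = reference antagonist.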 Conditions: OX1R-expressing cells, FRET antagonist read-out; at 6.6 µM; hits give high values.
Sequence of Orexin/Hypocretin receptor type 1 (Homo sapiens) (O43613 whole entry, looked up): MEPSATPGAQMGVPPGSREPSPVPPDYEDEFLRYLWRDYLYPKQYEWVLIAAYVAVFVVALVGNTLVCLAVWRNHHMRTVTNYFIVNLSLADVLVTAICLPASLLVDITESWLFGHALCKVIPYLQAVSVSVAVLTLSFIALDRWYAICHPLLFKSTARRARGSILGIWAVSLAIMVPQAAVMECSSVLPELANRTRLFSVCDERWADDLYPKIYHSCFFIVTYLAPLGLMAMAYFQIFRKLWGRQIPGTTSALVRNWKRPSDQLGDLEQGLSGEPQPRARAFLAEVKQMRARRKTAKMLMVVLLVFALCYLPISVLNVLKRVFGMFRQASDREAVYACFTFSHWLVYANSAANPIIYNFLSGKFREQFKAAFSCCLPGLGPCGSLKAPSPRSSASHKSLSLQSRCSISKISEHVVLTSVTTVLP
On to `CC(C)(C)n1ncc2c(=O)n(Cc3c(Cl)cccc3Br)cnc21`, for which the inhibition – broadly, the change of the read-out against control, counted positive when it falls – was 11.1%.

Turning to `O=C(NCCC(=O)N1O[C@@H]2C=C[C@H]1C2)OCC1c2ccccc2-c2ccccc21`, the inhibition is 7.51%.

With `C[C@H](CO)N1C[C@H](C)[C@@H](CN(C)C(=O)Nc2ccc3c(c2)OCO3)Oc2c(cccc2N(C)C)C1=O`, the inhibition was -4.67%.

For the compound `Cc1csc2nc(COC(=O)c3cccc(N(C)C)c3)cc(=O)n12`, the inhibition was 13.4%.

Regarding `O=C(COC(=O)c1ccc(F)cc1)Nc1ccc2c(c1)OCO2`, the inhibition is 7.07%.

For the compound `Cc1ccc(S(=O)(=O)N2C[C@@H]3CCCC[C@@H]3[C@@H](C)[C@H]2c2cn(Cc3ccccc3)c3ccc(F)cc23)cc1`, the inhibition is 3.67%.

With `Cc1nc(-c2ccc([N+](=O)[O-])cc2)c(-c2ccccc2)o1`, the inhibition is 5.07%.

For `O=C(CCS(=O)(=O)c1cccc2nsnc12)N1CCN(c2ccccc2F)CC1`, the inhibition is 73% (active).

As for `CSCCC(NC(=O)c1cc([N+](=O)[O-])cc([N+](=O)[O-])c1)c1nc2ccccc2[nH]1` (stereo not given), the inhibition was 82% (active).

On to `O=C(c1ccco1)N1CCN(C(=O)C2CCCN(S(=O)(=O)c3cccc4nsnc34)C2)CC1` (stereo not given), for which the inhibition is 59.8% (active).

`CC(C)n1ncc2c(C(=O)Nc3ccc(CC#N)cc3)cc(C3CC3)nc21`: the inhibition was 4.43%.

Consider `Cc1c(C#N)c2ncn(CC#N)c(=O)c2n1-c1ccccc1`, for which the inhibition is 16.1%.

Turning to `O=C(CN1C(=O)c2ccc([N+](=O)[O-])cc2C1=O)Nc1nnc(C2CC2)s1`, the inhibition was 21.3%.

On to `O=c1c2cc(-c3ccccc3)sc2nc2n1N=C(c1cccs1)CS2`, for which the inhibition was 49.2% (active).

As for `Cc1ccc(CNC(=O)c2ccc3c(c2)S(=O)(=O)c2ccccc2C3=O)cc1`, the inhibition is 61.7%.

On to `C=C(C)C(=O)Nc1cccc(C(C)=O)c1`, for which the inhibition was 8.59%.

Consider `COc1ccc(-c2nnc(NC(=O)CS(=O)(=O)c3ccc(Cl)cc3)o2)c(OC)c1`, for which the inhibition is 47.9% (active).

As for `CCCC(=O)Nc1ccc2c(c1)nc(CCNC(=O)c1ccco1)n2C`, the inhibition is 7.62%.

`O=[N+]([O-])c1cccc2ncccc12`: the inhibition was 22.2%.

Take `CC1CCCCC1NC(=O)Cn1c(=O)cnc2ccccc21` (stereo not given): the inhibition was 7.4%.

Take `O=C(C[C@@H]1C/C=C\CCC(=O)OC[C@@H]2CCCN2C1=O)NCCO`: the inhibition was 4.18%.

In the case of `O=c1[nH]c(-c2cccs2)nc2ccccc12`, the inhibition is 42.7%.

For the compound `Cc1c(/C=N\NC(=O)c2cc3ccccc3o2)c2ccccc2n1C`, the inhibition is 89.7% (active).

As to `CCn1nnc2cc(C(=O)Nc3ccc(C(=O)OC(C)C)cc3)ccc21`, the inhibition is 16.8%.

In the case of `O=C(/C=C/c1ccc([N+](=O)[O-])o1)NNC(=O)c1ccc(F)cc1`, the inhibition is 57.8% (active).

With `O=C(O[C@@H]1[C@H](Cc2ccccc2)NS(=O)(=O)[C@H]2C[C@@H]3C=C[C@]12O3)c1ccccc1Br`, the inhibition is 52.4% (active).

Turning to `COc1ccc(C(=O)Nc2cc(S(=O)(=O)N3CCCC3)ccc2Cl)cc1`, the inhibition was 16.2%.

Regarding `N#C/C(=C1/CCCN1)c1ccccn1`, the inhibition was 5.71%.

On to `Cc1cc(C)nc(N/N=C/c2ccc([N+](=O)[O-])o2)n1`, for which the inhibition was 60.5% (active).

`COc1cc(NC(=O)COC(=O)c2cc(S(=O)(=O)N3CCOCC3)ccc2F)cc(OC)c1`: the inhibition is 15.3%.

For the compound `C[C@H](NS(=O)(=O)c1ccc(Cl)cc1)C(=O)OCC(=O)N1CCOCC1`, the inhibition is 1.59%.

Turning to `C=CC[C@@H](CC(=O)N[C@H](CO)Cc1ccccc1)C(=O)N[C@@H](COC(=O)[C@@H](CC=C)Cc1ccc(F)cc1)Cc1c[nH]c2ccccc12`, the inhibition is 5.38%.

For the compound `Cc1sc(NC(=O)c2ccc3ncsc3c2)c(C(N)=O)c1C`, the inhibition is 43.8% (active).

As to `CCCC(CNC(=O)COC(=O)C1=NNC(=O)CC1)c1ccc(Cl)cc1Cl` (stereo not given), the inhibition was 9.27%.

Regarding `O=C(COC(=O)C1CCCO1)Nc1nc(-c2ccc(F)cc2)cs1` (stereo not given), the inhibition is 5.35%.

Take `COc1ccc(-c2nc3cc(C)ccn3c2NC2CCCCC2)cc1SC1CCCCC1`: the inhibition is 11.5%.

For `c1coc(CNc2ncnc3ccccc23)c1`, the inhibition is 37.9%.

For `COCCn1c(C)cc(C(=O)CN2c3cccc4cccc(c34)S2(=O)=O)c1C`, the inhibition is 24.1%.

For the compound `CSc1ncccc1C(=O)Nc1cccc(S(=O)(=O)N2CCOCC2)c1`, the inhibition is 9.4%.

As for `O=C(Nc1ccccc1C(=O)Nc1ccncc1)c1ccc([N+](=O)[O-])cc1`, the inhibition is 16.2%.

Consider `COc1ccc(NC(=O)Nc2cccc3cccnc23)cc1`, for which the inhibition is 40% (active).

Turning to `O=C(CNC(=O)Cc1ccccc1)N=Nc1c(O)[nH]c2ccc(Br)cc12`, the inhibition was 8.32%.

Consider `O=C(NCCc1c[nH]c2ccccc12)c1cc2ccccc2oc1=O`, for which the inhibition is 1.13%.

With `O=C(O)c1ccc(NS(=O)(=O)c2ccc3c(c2)C(=O)c2cc(S(=O)(=O)Nc4ccc(C(=O)O)cc4)ccc2-3)cc1`, the inhibition is 18.6%.

With `COc1cccc2cc(C(N)=O)/c(=N\NC(=O)c3ccccc3)oc12`, the inhibition was 5.27%.

On to `CC(C)COc1ccc(C(=O)NNC(=O)CCC(=O)c2cccs2)cc1`, for which the inhibition is 2.01%.

For `O=C(Cc1ccc(Cl)c(Cl)c1)Nc1ccc(SC(F)F)cc1`, the inhibition is 17.7%.

As for `COCc1ccc(C(=O)NC2CC(C)(C)Cc3c2cnn3-c2ccc(C)cc2)o1` (stereo not given), the inhibition was 34.1%.

For the compound `COc1ccc(C2=Nn3c(nnc3-c3ccccc3OC)SC2)cc1OC1CCCC1`, the inhibition is 11.2%.

In the case of `CCn1c(=S)[nH]c2cc(S(=O)(=O)N3CCOCC3)ccc21`, the inhibition is 8.76%.

As to `CCCCN(CC)C(=O)C1CCCN(S(=O)(=O)c2cccc3nsnc23)C1` (stereo not given), the inhibition is 39.7% (active).

Turning to `O=C(Nc1cccc(S(=O)(=O)N2CCCCC2)c1)c1cncc(Br)c1`, the inhibition is -0.59%.

In the case of `CCN(C(=O)CSc1ncnc2sccc12)c1c(N)n(Cc2ccccc2)c(=O)[nH]c1=O`, the inhibition is 42.3% (active).

Regarding `COc1ccc(NC(=O)CNc2cc(S(=O)(=O)N3CCOCC3)ccc2N2CCOCC2)c(OC)c1`, the inhibition was 17.1%.

With `Cc1ccc(NS(=O)(=O)c2ccc(C(C)C)cc2)cc1S(=O)(=O)N1CCOCC1`, the inhibition was 1.43%.
